These results are taken from PubChem BioAssay AID651814 (National Center for Advancing Translational Sciences (NCATS), 2012).

In all, about 2,100 compounds went through this assay and about 590 (28%) were called active. Roughly 42% stayed inconclusive and do not appear here. This is one part of the list. Values without a mark were called inactive. The call rests on the fitted dose curve; in most records, active means well fitted inhibition curve with a large enough effect; inconclusive means small, poorly fitted or top-dose-only effect; inactive means flat fitted curve, though single readings scatter.
Potency means the concentration at half of the fitted maximal effect.

Chain of DNA dC->dU-editing enzyme APOBEC-3F (Homo sapiens) (Q8IUX4 whole entry, looked up): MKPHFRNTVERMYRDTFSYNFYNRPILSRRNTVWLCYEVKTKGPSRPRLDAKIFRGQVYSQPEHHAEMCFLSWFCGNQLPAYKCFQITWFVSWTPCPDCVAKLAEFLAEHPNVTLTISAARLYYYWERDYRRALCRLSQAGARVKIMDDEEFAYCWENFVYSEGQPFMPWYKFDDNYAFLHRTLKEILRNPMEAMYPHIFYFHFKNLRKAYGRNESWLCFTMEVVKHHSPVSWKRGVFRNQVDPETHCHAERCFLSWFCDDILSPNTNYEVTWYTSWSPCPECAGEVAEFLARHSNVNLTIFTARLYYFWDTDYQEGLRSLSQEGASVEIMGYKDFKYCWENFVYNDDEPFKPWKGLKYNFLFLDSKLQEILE

This test deals with DNA dC->dU-editing enzyme APOBEC-3F (Homo sapiens) (UniProt Q8IUX4). Description: qHTS for inhibitors of Vif-A3F interactions: Cherry picks. Further: nearly all actives have a fitted effect of over 70% in size.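 On max response: % of control where 0% means no effect; active compounds raise eYFP fluorescence by blocking Vif-driven A3F loss.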 Conditions: HeLa A3F-eYFP + Vif (tagged APOBEC3F with the HIV-1 protein that degrades it), eYFP fluorescence, 24 h. The source says:
The recent discovery and characterization of host restriction factors, which provide a potent defense to invading retroviruses, has provided new targets for antiviral drug development. APOBEC3G (A3G) and APOBEC3F (A3F) are potent cytidine deaminases that block HIV-1 replication; HIV-1 expresses the Vif protein, which counteracts A3G and A3F by binding to them and inducing their proteasomal degradation. The Vif-A3G and Vif-A3F interactions provide two potential targets for development of small molecules which can interfere with the ability of Vif to degrade A3G or A3F. […] To identify inhibitors that can interfere with Vif mediated degradation of A3G and A3F, we have developed Hela cell lines that stably express A3G or A3F tagged with eYFP at the C-terminal end (A3G-eYFP or A3F-eYFP, respectively) and Vif. In the absence of an inhibitor, Vif induces degradation of A3G-eYFP and A3F-eYFP, and the cells are not fluorescent. In the presence of an inhibitor, it is expected that Vif will be unable to degrade A3G-eYFP and/or A3F-eYFP, resulting in an increase in yellow fluorescence. In this assay, Vif A3F was screened against the cherry picks ordered from the MLSMR. NIH Chemical Genomics Center [NCGC] NIH Molecular Libraries Probe Centers Network [MLPCN] MLPCN Grant: MH093245 Assay Submitter (PI): Vinay Pathak, National Cancer Institute
A3F-Vif cells were harvested from T225 flask and resuspended in phenol free OPTI-MEM medium with 5% FBS. Then 5 uL of 140,000 cells/mL resuspended cells was dispensed into each well of low base Aurora COC 1,536-well plates (black walled, clear bottom) using a Multidrop Combi dispenser. After overnight culture at 37 deg C with 5% CO2, a total of 23 nL of compounds at 5 selected concentrations from the NPC or positive control (2 mM stock of MG132) in DMSO was transferred to each well of the assay plate using a pintool (Kalypsys, San Diego, CA), and the plates were further incubated at 37 deg C with 5% CO2 for 24 hours. After that, the plates were measured on Acumen Explorer (TTP Lab Tech). The fluorescence was detected by 488 nm/Ex and […].
(In general: In qHTS, concentration-response curves come from the screen itself.)
In the case of `CC(=O)N/N=C/c1cc(C(C)(C)C)cc(/C=N/NC(C)=O)c1O`, the Potency is 23.1 µM (active).
`COc1ccc(-c2cc(NC(C)=O)c3ncc(-c4cc(OC)c(OC)c(OC)c4)n3c2)cn1`: the Potency was 4.98 µM (active).
Take `S=C(Nc1ccccc1)N1CCn2c1nc1ccccc12`: the max response is -7.52%.
In the case of `O=C1/C(=C/c2ccc(O)cc2)SC(=S)N1CC1CCCO1` (centres undefined), the max response was 5.6%.
As to `Cc1cccc(N=C2NC(=O)/C(=C/c3cccn3C)S2)c1`, the max response is -9.23%.
Take `Cc1ccc2nc(/C(C#N)=C/c3ccc(-c4ccccc4C(=O)O)o3)[nH]c2c1`: the max response is -7.06%.
As for `CCCN1C(=O)C(Cc2nc3ccccc3c(=O)n2CC)c2cc(Br)ccc21` (centres undefined), the max response was -0.982%.
For the compound `O=[N+]([O-])c1ccc(N/N=C/c2sc(N3CCOCC3)nc2-c2ccccc2)c(S(=O)(=O)Nc2ccccc2Cl)c1`, the Potency was 9.2 µM (active).
Turning to `Nc1c(C(=O)Nc2ccc(S(=O)(=O)N3CCCC3)cc2)sc2nc3cc4c(cc3cc12)CCC4`, the Potency was 6.51 µM (active).
On the same count and under the same terms, the figure for `COc1cc(/C=C(/C#N)c2nc3ccccc3[nH]2)ccc1OCC(=O)Nc1ccccc1C(C)C` is 16.4 µM (active).
For `COc1cc(/C=C/C(C)=NNc2ccccc2)ccc1O`, the max response is -28.1%.
Consider `O=C(N=c1ccn(-c2nc3ccccc3nc2NS(=O)(=O)c2ccccc2)cc1)c1cccs1`, for which the max response is -18.4%.
Turning to `CCOCCCNC(=O)/C(C#N)=C/c1ccc([N+](=O)[O-])o1`, the Potency is 16.4 µM (active).
`O=C1COc2ccc(C(=O)CSc3nc4ccccc4c(=O)n3-c3ccc(Cl)c(Cl)c3)cc2N1`: the Potency was 18.4 µM (active).
With `CN(C)c1ccc(/C=C2\Cc3ccccc3C2=O)cc1`, the Potency was 5.17 µM (active).
Regarding `CC(NC(=O)c1ccc(Nc2nc3ccccc3n3nnnc23)cc1)c1ccccc1` (centres undefined), the Potency is 16.4 µM (active).
As for `Cc1cc([N+](=O)[O-])ccc1-c1ccc(/C=N/NC(=O)c2ccc(Br)o2)o1`, the Potency was 18.4 µM (active).
Regarding `O=C(CSc1n[nH]c(-c2ccccn2)n1)Nc1ccc(Cl)cc1`, the max response was 0.972%.
Consider `CCN(CC)c1ccc2cc(-c3nc4sc5c(c4c(=O)[nH]3)CCC(C(C)(C)C)C5)c(=O)oc2c1` (centres undefined), for which the max response was 13.2%.
As for `COc1cc(/C=C2/SC(=S)N(Cc3ccccc3)C2=O)cc(Cl)c1O`, the Potency was 4.44 µM (active).
In the case of `CCOc1ccc(C2CC(c3c(O)c4ccccc4oc3=O)=NN2c2ccccc2)cc1OC` (centres undefined), the Potency is 13 µM (active).
For the compound `Clc1ccccc1C1CC(c2ccccc2)=Nc2ccccc2N1` (centres undefined), the max response is -7.9%.
On to `Cc1cc(NC(=O)CSc2nc3c(C)cccc3cc2C#N)no1`, for which the Potency is 7.31 µM (active).
As for `O=S(=O)(Nc1nc2ccccc2nc1N1CCN(c2ccccc2)CC1)c1ccc(F)cc1`, the max response is -24.2%.
Consider `Cc1cc(N/N=C/c2ccc(O)cc2O)nc(-n2nc(C)cc2C)n1`, for which the max response is 2.91%.
Regarding `Cc1ccc(NC(=O)c2ccc(NCc3ccco3)c([N+](=O)[O-])c2)cc1Cl`, the Potency was 16.4 µM (active).
`Cc1ccc(C(=O)O)cc1Nc1nc2ccccc2n2nnnc12`: the max response is -4.15%.
Regarding `CN(C)c1ccc(/C=C/c2ccnc3ccc(N)cc23)cc1`, the Potency was 20.6 µM (active).
In the case of `COc1ccccc1-c1c(C#N)c(N)nc2c1CCc1ccccc1-2`, the max response is -14.7%.
With `CC(=O)c1cccc(-c2ccnc3c2CC(C(=O)Nc2cccc(NS(C)(=O)=O)c2)O3)c1` (centres undefined), the max response is -25.6%.
As to `CC(C)(C)c1ccc(Oc2ccc(NC(=O)c3ccccc3C(=O)O)cn2)cc1`, the max response was 1.93%.
On to `CC(=O)n1c2ccccc2c2nc3ccccc3nc21`, for which the Potency is 11.6 µM (active).
The same measure, in the same setting: the figure for `CCCN1C(=O)/C(=C/C=C2\N(CC)c3ccccc3C2(C)C)SC1=S` is 1.77 µM (active); for `CC(=O)c1ccc2cccc3c2c1N=CN3C` it is 15.8 µM (active).
As to `CCc1ccc(-c2cc(C(F)(F)F)n3nc(C(=O)Nc4cnn(Cc5ccc(C)cc5)c4)cc3n2)s1`, the Potency was 14.6 µM (active).
Regarding `COc1ccc(NS(=O)(=O)c2cc([N+](=O)[O-])ccc2N/N=C/c2c(C)[nH]c3ccccc23)cc1`, the Potency was 16.4 µM (active).
For `O=C1/C(=C/c2ccc([N+](=O)[O-])cc2)Oc2cc(O)ccc21`, the max response is -5.76%.
For `N#C/C(=C/c1ccc(N2CCCCCC2)o1)c1ccc(Cl)cc1`, the Potency is 3.66 µM (active).
For the compound `O=C(Nc1nc(-c2ccccn2)cs1)C1CCCC1`, the max response is -4.77%.
For `CCCc1nc2c(C)cc(Br)cn2c1Cc1ccccc1`, the max response was -22.2%.
For `Cc1oc(C)c2c(=O)ccc3c(c12)OC(N)=C(C#N)C3c1ccc(F)cc1` (centres undefined), the max response is 1.74%.
`O=C1S/C(=C/c2ccc(N3CCOCC3)o2)C(=O)N1Cc1ccc(F)cc1`: the Potency is 2.8 µM (active).
`COc1cccc(CNCCSc2nnnn2C)c1OCc1ccc(F)cc1`: the max response is -0.625%.
As for `CN(C)c1ccc(/C=C2\SC(=S)N(Nc3ncc(C(F)(F)F)cc3Cl)C2=O)cc1`, the Potency was 5.8 µM (active).
As to `N#C/C(=C/c1ccc(N2CCCCC2)o1)c1cccc(F)c1`, the Potency was 5.17 µM (active).
In the case of `Cc1cccc(CSc2cccc3cccnc23)c1`, the max response was 2.73%.
For `NC(=S)N/N=C/c1ccccc1OC(=O)/C=C/c1ccccc1`, the max response was -3.11%.
In the case of `N#CC(C#N)=C1C=C2C=C(N3CCOCC3)CCC2CC1` (centres undefined), the max response was 0.0461%.
Turning to `Cc1ccc(-c2cc(NC=O)c3ncc(-c4cnn(C)c4)n3c2)cc1`, the Potency was 7.9 µM (active).
As for `C(=C\c1ccco1)/C1=NN(c2ccccc2)C(c2ccco2)C1` (centres undefined), the max response was -27.8%.
Take `COc1cccc(Nc2nc(Nc3ccc(Cl)c(C(=O)O)c3)nc(C)c2[N+](=O)[O-])c1`: the max response was -16.3%.
For the compound `CCN(C)c1ccc(/C=C/c2ccnc3ccccc23)cc1`, the Potency is 13 µM (active).
For the compound `O=C(NN=Cc1c(O)ccc2ccccc12)c1ccc2c(c1)OCO2`, the max response was -14.5%.
With `COc1ccc(-c2cnc3c(NC=O)cc(-c4ccccc4)cn23)cc1OC`, the Potency is 4.98 µM (active).
In the case of `CC[n+]1cc(C)ccc1/C=C/c1ccc(N(C)C)cc1`, the Potency was 8.86 µM (active).
Take `COc1ccc2c(c1)N(C)/C(=C/c1cccc[n+]1C)S2`: the Potency was 7.04 µM (active).
Consider `COc1ccc(-c2cc(NC=O)c3ncc(-c4ccc(OC)c(OC)c4)n3c2)cc1OC`, for which the Potency was 7.04 µM (active).
For `OCC[n+]1ccc(/C=C/c2c[nH]c3ccccc23)cc1`, the Potency is 8.2 µM (active).
On to `Cc1cc(/C=C/c2ccnc3ccccc23)ccc1N`, for which the Potency is 14.6 µM (active).
On to `Cc1cc(C(F)(F)F)c2c(N)c(C(=O)Nc3cc(C)on3)sc2n1`, for which the max response is -20.9%.
Same read-out and setting: next, `N#C/C(=C/c1ccc2c(c1)OCO2)C(=O)Nc1ccc(O)cc1`: -28.5%.
Take `O=C1Nc2ccc(Br)cc2C12NNc1ccccc1O2` (centres undefined): the Potency is 14 µM (active).
`Nc1c(C(=O)c2ccccc2)sc2nsc(SCCN3CCCC3)c12`: the Potency was 14 µM (active).
Take `Cc1ccc(NC(=S)NC(=O)c2ccc(F)cc2)cc1S(=O)(=O)Nc1cccc(Cl)c1`: the max response was -16.8%.
Turning to `CN(C)c1ccc(/C=C(\C#N)c2nc3ccccc3c(=O)[nH]2)cc1`, the Potency was 0.731 µM (active).
Consider `CC1C/C(=N\NC(N)=S)c2cc(Cl)ccc2S1` (centres undefined), for which the max response was -5.07%.
`CCS(=O)(=O)c1nn2c(N)c(/C=C3/C=CC(=O)C(OC)=C3)c(=O)nc2s1`: the max response was 11%.
Still for that read-out and setting: next, `COc1ccc(Nc2nc(C)nc3sc4c(c23)CCC4)cc1O`: -29.4%.
Take `CN(C)c1ccc(/C=C(/C#N)C(=O)Nc2nc3c(s2)CCN(Cc2ccccc2)C3)cc1`: the Potency is 0.704 µM (active).
With `Cc1ccc(-n2c(=O)c3ccc(C(=O)NCc4ccccc4Cl)cc3n(CC(=O)Nc3cccc(Cl)c3)c2=O)cc1`, the max response was -26%.
Regarding `CN(C)c1ccc(/C=C2/C[N+](C)(C)C/C(=C/c3ccc(N(C)C)cc3)C2=O)cc1`, the Potency was 2.59 µM (active).
As for `CN1C(=S)N(c2cccnc2)C(=O)/C1=C\c1ccc(N(C)C)cc1`, the Potency is 15.8 µM (active).
For `COc1cc(/C=C(\C#N)c2nc3ccccc3s2)ccc1OCC(=O)Nc1ccccc1`, the Potency was 14 µM (active).
For `Cc1ccc(NC(=O)c2ccc([N+](=O)[O-])s2)cc1S(=O)(=O)N1CCOCC1`, the max response is -11.7%.
Still for that read-out and setting: next, `Cc1ccccc1OCC(=O)N/N=C/c1ccc(N(C)C)cc1`: -27.7%.
Take `CN(C)c1ccc(/C=C/c2cc(/C=C/c3ccc(N(C)C)cc3)c3ccccc3n2)cc1`: the Potency was 7.31 µM (active).
With `Cc1cc(C(F)(F)F)c(C#N)c(SCC(=O)Nc2nc3ccccc3s2)n1`, the Potency was 20.6 µM (active).
In the case of `Cc1sc2ncnc(SCC(=O)NC(C)(C)C)c2c1C`, the max response is 0.663%.
For `C=CCN1C=CC(=C/C=C(/C#N)C(=O)OCC)C=C1`, the max response is -21.4%.
As for `COc1ccccc1-c1cc(NC=O)c2ncc(-c3ccc(S(C)(=O)=O)cc3)n2c1`, the Potency was 7.04 µM (active).
On to `CN(NC(=O)c1ccccc1)c1nc2ccccc2nc1C(F)(F)F`, for which the max response is -29.3%.
On to `CN(C)c1ccc(/C=C/c2ccnc3ccc(-c4ccccc4)cc23)cc1`, for which the Potency was 2.31 µM (active).
Regarding `N#Cc1c(C(F)(F)F)cc(-c2ccccc2)nc1SCc1nc(N)nc(N2CCOCC2)n1`, the Potency was 5.8 µM (active).
The same measure, in the same setting: next, `COc1cccc2nccc(/C=C/c3ccc(N(C)C)cc3)c12`: 20.6 µM (active); `CN(C)c1ccc(/C=C/c2cc[n+](C)cc2)cc1`: 15.8 µM (active).
Still for that read-out and setting: next, `N#C/C(N=Nc1ccccc1O)=N\Nc1ccccc1O`: 14.6 µM (active).
Turning to `CCCN(C(=O)CSc1n[nH]c(-c2ccc(OC)cc2)n1)c1c(N)n(Cc2ccccc2)c(=O)[nH]c1=O`, the max response is -13.7%.
Consider `CC[N+](C)(C)c1ccc(/C=C/c2ccncc2)cc1`, for which the Potency was 4.11 µM (active).
For the compound `CN(Cc1cnn(Cc2ccccc2)c1)C(=O)c1cccc(S(=O)(=O)N2CCOCC2)c1`, the max response was -22%.
